{"source": "PubChem BioAssay (EPA / NIEHS)", "key": {"[1]": {"biological_target": "Estrogen receptor beta (Homo sapiens) (UniProt Q92731)", "sequence (Q92731 whole entry, looked up, the tested form may be a part)": "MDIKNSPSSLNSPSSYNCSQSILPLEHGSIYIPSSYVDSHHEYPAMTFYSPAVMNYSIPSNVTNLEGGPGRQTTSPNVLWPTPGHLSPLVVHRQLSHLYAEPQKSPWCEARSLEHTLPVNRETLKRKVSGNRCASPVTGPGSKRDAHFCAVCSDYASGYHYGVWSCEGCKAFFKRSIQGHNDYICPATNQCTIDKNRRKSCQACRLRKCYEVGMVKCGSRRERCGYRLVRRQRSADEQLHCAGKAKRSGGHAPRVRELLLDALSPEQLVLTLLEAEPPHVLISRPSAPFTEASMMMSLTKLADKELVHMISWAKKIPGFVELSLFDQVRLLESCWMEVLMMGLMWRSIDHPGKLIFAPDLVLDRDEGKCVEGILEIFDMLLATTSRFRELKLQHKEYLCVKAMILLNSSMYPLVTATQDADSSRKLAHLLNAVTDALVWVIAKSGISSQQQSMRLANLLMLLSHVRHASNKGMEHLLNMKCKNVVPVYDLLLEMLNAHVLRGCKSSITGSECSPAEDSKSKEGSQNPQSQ", "assay": "OT_ER_ERbERb_1440: Odyssey Thera (OT) 24-hour HEK293T Protein-Complementation Assay for Estrogen Receptor-beta/-beta Homodimer (AID 2283380);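 further: fluorescence gain from ER beta LBD homodimer complementation read by laser scanning cytometry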", "procedure,_shortened": "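HEK293T cells stably expressing human ER-beta LBD (aa 310-547) PCA homodimer pair, dosed 24 h; formaldehyde-fixed, Draq5-stained. Readout: increase in nuclear (agonist) or nuclear plus cytoplasmic (antagonist) fluorescence intensity versus DMSO, gain-of-signal fitting.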"}, "[2]": {"biological_target": "Estrogen receptor (Homo sapiens) (UniProt P03372)", "sequence (P03372 whole entry, looked up)": "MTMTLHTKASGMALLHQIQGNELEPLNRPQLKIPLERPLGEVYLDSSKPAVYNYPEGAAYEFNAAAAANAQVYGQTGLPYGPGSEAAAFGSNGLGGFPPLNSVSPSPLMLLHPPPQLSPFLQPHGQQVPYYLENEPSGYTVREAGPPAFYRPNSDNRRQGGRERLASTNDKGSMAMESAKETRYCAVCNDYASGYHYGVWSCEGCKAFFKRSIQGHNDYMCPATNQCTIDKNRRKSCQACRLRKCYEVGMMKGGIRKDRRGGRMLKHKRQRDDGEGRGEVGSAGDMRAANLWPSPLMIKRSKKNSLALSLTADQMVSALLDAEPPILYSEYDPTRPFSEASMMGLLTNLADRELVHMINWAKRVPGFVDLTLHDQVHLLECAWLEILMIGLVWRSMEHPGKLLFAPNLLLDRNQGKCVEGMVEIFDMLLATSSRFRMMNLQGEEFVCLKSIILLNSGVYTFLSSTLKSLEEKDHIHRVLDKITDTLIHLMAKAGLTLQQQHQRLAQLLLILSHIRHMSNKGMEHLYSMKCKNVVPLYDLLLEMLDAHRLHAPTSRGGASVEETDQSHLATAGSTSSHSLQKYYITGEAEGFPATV", "assay": "OT_ERa_GFPERaERE_0480: Odyssey Thera (OT) 8-hour HeLa Transcription Induction Assay for Estrogen Receptor (AID 2283381; active means hit-call score of the fitted dose curve at least 0.9, where 1 is the maximum; inactive means score below 0.9)", "procedure,_shortened": "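Fluorescence microscopy with high-content image analysis measures ERE-driven GFP induction in HeLa cells at 8 h post-dose. Increases fitted against DMSO baseline.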"}, "[3]": {"biological_target": "Estrogen receptor (Homo sapiens) (UniProt P03372)", "assay": "OT_ERa_GFPERaERE_0120: Odyssey Thera (OT) 2-hour HeLa Transcription Induction Assay for Estrogen Receptor (AID 2283382)", "procedure,_shortened": "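Fluorescence-microscopy images of the GFP-ERα/ERE reporter, scored by high-content image algorithms, give the readout. HeLa exposure lasted 2 h, and only signal increase over DMSO was fitted.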"}, "[4]": {"biological_target": "mouse Estrogen Receptor alpha (Era), Esr1 (gene 13982) (UniProt P19785)", "sequence (P19785 whole entry, looked up)": "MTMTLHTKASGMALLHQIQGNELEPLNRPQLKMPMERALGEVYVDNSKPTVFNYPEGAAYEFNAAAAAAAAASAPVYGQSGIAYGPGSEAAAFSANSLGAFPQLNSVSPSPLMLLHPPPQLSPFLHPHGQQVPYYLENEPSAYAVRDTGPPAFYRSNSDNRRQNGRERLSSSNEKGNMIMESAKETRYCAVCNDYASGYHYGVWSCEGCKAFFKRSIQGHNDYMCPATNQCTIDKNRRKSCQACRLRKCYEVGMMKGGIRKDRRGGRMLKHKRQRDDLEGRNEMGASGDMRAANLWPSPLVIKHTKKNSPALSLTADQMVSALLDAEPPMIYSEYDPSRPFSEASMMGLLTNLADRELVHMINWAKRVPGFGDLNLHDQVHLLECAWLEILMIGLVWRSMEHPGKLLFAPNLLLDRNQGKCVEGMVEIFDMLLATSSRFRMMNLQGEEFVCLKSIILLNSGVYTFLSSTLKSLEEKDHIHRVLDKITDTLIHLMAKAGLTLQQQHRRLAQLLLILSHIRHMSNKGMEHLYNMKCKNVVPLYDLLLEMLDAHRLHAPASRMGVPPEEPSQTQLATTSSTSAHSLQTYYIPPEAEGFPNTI", "assay": "NVS_NR_mERa: NovaScreen (NVS) Nuclear Receptor Binding Assay for mouse Estrogen Receptor alpha (Era) (AID 2283378)", "procedure,_shortened": "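Filter scintillation counts of bound radioligand, measured 18 h post-dose, gave the readout; decreased signal relative to DMSO controls indicated displacement from mouse Era. Primary screen ran in duplicate at 25 uM; active chemicals were retested across concentrations.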"}, "[5]": {"biological_target": "human Norepinephrine Transporter (NET), SLC6A2 (gene 6530) (UniProt P23975)", "sequence (P23975 whole entry, looked up)": "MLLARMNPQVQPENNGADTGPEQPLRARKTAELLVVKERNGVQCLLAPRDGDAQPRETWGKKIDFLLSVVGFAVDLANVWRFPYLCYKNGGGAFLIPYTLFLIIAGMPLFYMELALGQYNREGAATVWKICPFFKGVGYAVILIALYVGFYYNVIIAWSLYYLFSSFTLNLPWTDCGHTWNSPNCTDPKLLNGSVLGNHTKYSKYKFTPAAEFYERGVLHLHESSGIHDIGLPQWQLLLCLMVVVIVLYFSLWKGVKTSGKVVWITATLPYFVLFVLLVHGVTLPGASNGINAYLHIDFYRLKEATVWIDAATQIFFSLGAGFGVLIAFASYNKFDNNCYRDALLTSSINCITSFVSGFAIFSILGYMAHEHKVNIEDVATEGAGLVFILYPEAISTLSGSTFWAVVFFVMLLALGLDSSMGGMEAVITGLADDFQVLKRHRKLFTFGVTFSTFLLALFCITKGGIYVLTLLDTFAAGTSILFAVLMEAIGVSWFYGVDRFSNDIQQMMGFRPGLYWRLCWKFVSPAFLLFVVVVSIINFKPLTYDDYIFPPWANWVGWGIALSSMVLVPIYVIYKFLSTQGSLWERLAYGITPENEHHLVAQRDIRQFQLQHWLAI", "assay": "NVS_TR_hNET: NovaScreen (NVS) Transporter Assay for human Norepinephrine Transporter (NET) (AID 2283377);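 further: cell-free membrane protein extracted from CHO cells expressing human NET; displacement of radioligand from human NET seen as loss of scintillation signal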", "procedure,_shortened": "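In this cell-free binding screen, chemicals at 25 uM (duplicate) compete with a radioligand for CHO-derived human NET over 1 hour, with filter-based radiodetection.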"}, "[6]": {"biological_target": "Agonist Androgen Response Element (ARE), AR (gene 367) (UniProt P10275)", "sequence (P10275 whole entry, looked up)": "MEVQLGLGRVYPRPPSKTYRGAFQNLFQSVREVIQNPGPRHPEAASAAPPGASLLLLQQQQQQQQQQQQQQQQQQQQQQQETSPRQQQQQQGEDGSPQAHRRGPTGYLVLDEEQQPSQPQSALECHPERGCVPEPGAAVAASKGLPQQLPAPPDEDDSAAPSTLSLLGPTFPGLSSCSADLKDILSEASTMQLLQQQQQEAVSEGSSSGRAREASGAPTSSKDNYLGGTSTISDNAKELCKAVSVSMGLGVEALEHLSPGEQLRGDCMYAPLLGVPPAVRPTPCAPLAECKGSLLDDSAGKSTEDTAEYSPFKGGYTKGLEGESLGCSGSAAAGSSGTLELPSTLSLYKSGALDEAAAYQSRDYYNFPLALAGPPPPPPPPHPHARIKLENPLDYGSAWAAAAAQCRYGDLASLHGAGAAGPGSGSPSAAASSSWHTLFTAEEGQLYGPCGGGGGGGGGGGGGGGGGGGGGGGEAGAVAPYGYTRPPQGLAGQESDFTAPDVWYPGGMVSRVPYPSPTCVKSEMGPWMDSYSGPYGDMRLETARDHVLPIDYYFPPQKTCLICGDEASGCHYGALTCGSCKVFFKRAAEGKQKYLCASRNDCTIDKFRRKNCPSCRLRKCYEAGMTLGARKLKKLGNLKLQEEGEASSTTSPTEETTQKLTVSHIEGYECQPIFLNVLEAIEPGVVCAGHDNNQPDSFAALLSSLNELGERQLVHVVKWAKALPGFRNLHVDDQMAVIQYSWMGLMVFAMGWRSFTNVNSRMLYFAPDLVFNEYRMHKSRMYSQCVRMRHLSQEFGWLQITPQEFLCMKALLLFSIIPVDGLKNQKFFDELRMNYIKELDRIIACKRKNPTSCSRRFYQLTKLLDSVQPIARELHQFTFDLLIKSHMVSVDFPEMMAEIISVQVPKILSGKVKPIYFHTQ", "assay": "OT_AR_ARELUC_AG_1440: Odyssey Thera (OT) 24-hour CHO-K1 Luciferase Assay for Agonist Androgen Response Element (ARE) (AID 2283379)", "procedure,_shortened": "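Luminescence increase above DMSO, read after a 24 h compound treatment of CHO-K1 cells expressing an androgen response element luciferase reporter, gives the single primary endpoint; concentration-response fitting used the positive direction.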"}}, "note": "Inconclusive results are not listed. Active and inactive are the calls of the source. How the source made its calls, unless noted: active means hit-call score of the fitted dose curve at least 0.9, where 1 is the maximum; inconclusive means response in the unintended direction; inactive means score below 0.9."}
{"molecule": "O=C(O)c1cccc(C(=O)O)n1", "values": [{"measurement": "outcome", "setting": "[1]", "result": "inactive"}, {"measurement": "outcome", "setting": "[2]", "result": "inactive"}, {"measurement": "outcome", "setting": "[3]", "result": "inactive"}]}
{"molecule": "CCCCCCCCCCCCCC[n+]1ccccc1", "values": [{"measurement": "outcome", "setting": "[4]", "result": "inactive"}]}
{"molecule": "Clc1ccc2c(Cl)ccnc2c1", "values": [{"measurement": "AC50", "setting": "[5]", "result": "25 µM (active)"}]}
{"molecule": "c1cnc2c(c1)ccc1cccnc12", "values": [{"measurement": "outcome", "setting": "[1]", "result": "inactive"}]}
{"molecule": "O=C1NS(=O)(=O)c2ccccc21", "values": [{"measurement": "outcome", "setting": "[1]", "result": "inactive"}]}
{"molecule": "CCCCc1oc2ccccc2c1C(=O)c1cc(I)c(OCCN(CC)CC)c(I)c1", "values": [{"measurement": "outcome", "setting": "[1]", "result": "inactive"}, {"measurement": "outcome", "setting": "[2]", "result": "inactive"}, {"measurement": "outcome", "setting": "[3]", "result": "inactive"}]}
{"molecule": "CCCCCCC(C)(C)C(=O)O", "values": [{"measurement": "outcome", "setting": "[6]", "result": "inactive"}, {"measurement": "outcome", "setting": "[1]", "result": "inactive"}, {"measurement": "outcome", "setting": "[2]", "result": "inactive"}, {"measurement": "outcome", "setting": "[3]", "result": "inactive"}]}
{"molecule": "CCCCCCOC(=O)c1ccc(O)cc1", "values": [{"measurement": "AC50", "setting": "[4]", "result": "3.82 µM (active)"}]}
{"molecule": "CCCCCC(C)OC(=O)COc1ccc(Cl)c2cccnc12", "note": "(stereo not drawn)", "values": [{"measurement": "outcome", "setting": "[2]", "result": "inactive"}, {"measurement": "outcome", "setting": "[3]", "result": "inactive"}]}
{"molecule": "Cc1[nH]nc2c1N=C(c1ccccc1Cl)c1cc([N+](=O)[O-])ccc1N2", "values": [{"measurement": "outcome", "setting": "[1]", "result": "inactive"}]}
